The list is not random: actives were taken first. Their share in the collection is about 6.9%.
MCF10A rerep = induces DNA re-replication in MCF 10a normal breast cells. 350,000 tested, 2.9% active. AID 624296. Potency, µM (series often up to 46.1 µM), inactives show at the highest dose activity, positive = re-replication, most hits filed as activators. MCF 10A DNA re-replication, Hoechst nuclear intensity, 48 h; note: potency is the fitted concentration of half-maximal effect; % of control where 0% means no effect; nearly all actives have a fitted effect of over 50% in size
KB-V1 cytotox = kills drug-selected multidrug resistant KB-V1 cells; 400,000 tested, 3.4% active; Potency, µM (doses to about 46.1 µM), most hits filed as cytotoxic; KB-V1 MDR cells viability, CellTiter-Glo, 72 h; note: potency is the fitted concentration of half-maximal effect; % is set by controls: 0 for no effect and ±100 for the full control effect; nearly all actives have a fitted effect of over 60% in size
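Cytotoxicity via CellTiter-Glo luminescence after 72 h compound exposure at 37 degrees C. Cells: drug-selected KB-V1 line, DMEM phenol-red free plus 10% FBS. Compounds tested at multiple concentrations; normalized data fitted to concentration-effect curves.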
SW480 rerep = induces DNA re-replication in SW480 colon adenocarcinoma cells; SW480 DNA re-replication, Hoechst DNA content imaging, 48 h; Potency, µM (titrated, usually from 46.1 µM), for inactives: at the top dose re-replication activation, most hits filed as activators; 340,000 tested, 1.8% active; note: potency is the fitted concentration of half-maximal effect; % of control where 0% means no effect; nearly all actives have a fitted effect of over 55% in size
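Cells (250 per well) received 23 nL compound or DMSO by pin tool and were kept 48 hr at 37 C, 5% CO2. Nuclei were then stained with Hoechst for 40 min and scanned for DNA content.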
KB-3-1 tox = kills parental KB-3-1 adenocarcinoma cells | KB-3-1 viability, CellTiter-Glo ATP luminescence, 72 h | Potency, µM (top dose mostly 46.1 µM), usual class: cytotoxic | 400,000 tested, 1.4% active; note: potency is the fitted concentration of half-maximal effect; % is set by controls: 0 for no effect and ±100 for the full control effect; nearly all actives have a fitted effect of over 60% in size
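Cytotoxicity in the drug-sensitive parental line KB-3-1 was scored as loss of CellTiter-Glo luminescence following 72 h incubation with compound. Values come from curve fitting of normalized concentration-response data.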
S-ASM inh = blocks human secretory acid sphingomyelinase. AID 504937. P17405. Potency, µM (series often up to 57.5 µM), without a hit: top-dose activity change, negative = inhibition, most hits filed as inhibitors. placental ASM, HMU-PC fluorogenic substrate, 60 min. 340,000 tested, 0.006% active; note: potency is the fitted concentration of half-maximal effect
Target sequence (P17405 47-631 limits assumed): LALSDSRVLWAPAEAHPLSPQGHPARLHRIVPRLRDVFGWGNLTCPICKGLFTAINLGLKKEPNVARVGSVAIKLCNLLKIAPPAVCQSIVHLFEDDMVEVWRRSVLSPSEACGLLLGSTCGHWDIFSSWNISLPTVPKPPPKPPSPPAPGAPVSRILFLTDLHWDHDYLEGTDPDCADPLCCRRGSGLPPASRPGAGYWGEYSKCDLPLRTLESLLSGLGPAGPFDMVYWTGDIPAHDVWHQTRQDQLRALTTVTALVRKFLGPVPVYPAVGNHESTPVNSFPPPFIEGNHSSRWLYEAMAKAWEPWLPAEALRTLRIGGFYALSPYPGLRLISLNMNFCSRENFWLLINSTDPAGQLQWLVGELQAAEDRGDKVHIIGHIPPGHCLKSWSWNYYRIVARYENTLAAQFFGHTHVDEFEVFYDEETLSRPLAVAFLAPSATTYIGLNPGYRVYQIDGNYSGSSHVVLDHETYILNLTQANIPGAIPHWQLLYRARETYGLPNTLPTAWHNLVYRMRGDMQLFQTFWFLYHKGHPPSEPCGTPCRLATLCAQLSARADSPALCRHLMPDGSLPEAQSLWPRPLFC
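qHTS format. ASM enzyme prepared from human placenta hydrolyses the fluorogenic substrate HMU-PC0 (9 uM final) over 60 min at 37 °C after a 10 min compound preincubation.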
Giardia kill = Giardia lamblia killing. activity change, % at 7.66 µM, hits read low. Giardia lamblia trophozoite viability. 340,000 tested, 0.15% active; in the data active = activity change below about -80%; inconclusive = between about -30% and that limit;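 note: parasites exposed to compound for two days anaerobically before the ATP read; % is set by controls: 0 for no effect and ±100 for the full control effect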
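Compounds were tested on trophozoites seeded at 100 cells/well and held 48 hrs at 37 deg C anaerobically. An ATP-based luminescent kit measured the remaining live cells.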
The depositor's hits bear a star; [ ] = remark or other dose. Unless noted, calls come from the whole dose curve; as a rule, active = well fitted curve in the direction sought with a large enough effect; inconclusive = small, poorly fitted or top-dose-only effect, or another doubt; inactive = no such curve, though single readings can be large; an effect the other way counts as inactive or inconclusive.

Results for COc1ccc(-c2noc(CN(C(=O)c3cc(OC)c(OC)cc3OC)C(C)C)n2)cc1 ?
KB-V1 cytotox: inactive; KB-3-1 tox: inactive

Results for COc1ccc(CCn2c(=N)c(C(=O)NCC3CCCO3)cc3c(=O)n4cccc(C)c4nc32)cc1 (centres undefined) ?
MCF10A rerep: 2.9µM*; KB-V1 cytotox: inconclusive; SW480 rerep: 5.8µM*; KB-3-1 tox: inconclusive; S-ASM inh: 208%; Giardia kill: 23

What do the screens show for `COc1ccc(C(C)=O)cc1`?
KB-V1 cytotox: inactive; KB-3-1 tox: inactive

What do the screens show for `CC(C)c1ccc(NC(=S)NN(c2ccccc2)c2ccccc2)cc1`?
MCF10A rerep: inconclusive; KB-V1 cytotox: 21µM*; SW480 rerep: inconclusive; KB-3-1 tox: inactive; S-ASM inh: -3%; Giardia kill: 17

What do the screens show for `COc1ccc(NC(=O)c2cccc(S(=O)(=O)Nc3ccc(Br)cc3)c2)cn1`?
MCF10A rerep: inconclusive; KB-V1 cytotox: inconclusive; SW480 rerep: -4%; KB-3-1 tox: 12µM*; S-ASM inh: -23%; Giardia kill: 0

Results for C=CCN=c1scc(-c2ccc(F)cc2)n1/N=C/c1ccccn1 ?
MCF10A rerep: inconclusive; KB-V1 cytotox: inactive; SW480 rerep: 4%; KB-3-1 tox: inconclusive; S-ASM inh: -4%; Giardia kill: -16

How did O=C(O)c1ccccc1OP(=O)(O)O do in these assays?
MCF10A rerep: 0%; SW480 rerep: -1%

What do the screens show for `O=C(O)c1ccc(COc2ccc3ccccc3c2/C=C2/NC(=O)N(Cc3ccc(F)cc3)C2=O)cc1`?
MCF10A rerep: 18µM*; KB-V1 cytotox: inactive; SW480 rerep: inconclusive; KB-3-1 tox: inactive; S-ASM inh: 69%; Giardia kill: -20

Results for Cn1nc(C(=O)Nc2cccc(C(F)(F)F)c2)c2c1-c1ccccc1S(=O)(=O)C2 ?
KB-V1 cytotox: inactive; KB-3-1 tox: inactive

Results for Cc1ccc(S(=O)(=O)Nc2ccc(-c3ccc(N4CCCCCC4)nn3)cc2)cc1C ?
KB-V1 cytotox: inactive; KB-3-1 tox: inconclusive

What do the screens show for `c1ccc(-c2nnc3sc(-c4cc5ccccc5o4)nn23)cc1`?
MCF10A rerep: 18µM*; KB-V1 cytotox: inactive; SW480 rerep: inconclusive; KB-3-1 tox: inactive; S-ASM inh: -17%; Giardia kill: -5

What do the screens show for `COc1ccc(-c2nc(-c3cccc(C)c3)nc(N3CCN(C)CC3)c2C#N)cc1`?
MCF10A rerep: inconclusive; KB-V1 cytotox: 4.6µM*; SW480 rerep: inconclusive; KB-3-1 tox: 5.8µM*; S-ASM inh: -3%; Giardia kill: 1

How did Cc1cc(C(=O)COC(=O)C2=NNC(=O)CC2)c(C)n1-c1ccccc1 do in these assays?
MCF10A rerep: -2%; KB-V1 cytotox: inactive; SW480 rerep: -1%; KB-3-1 tox: inactive; S-ASM inh: 2%; Giardia kill: 10

How did COC(=O)c1cccc(NC(=O)CSc2nnc(C)o2)c1 do in these assays?
MCF10A rerep: -4%; KB-V1 cytotox: inactive; SW480 rerep: -5%; KB-3-1 tox: inactive; S-ASM inh: 2%; Giardia kill: -13

Results for O=C(CCSc1nnc2scc(-c3ccccc3)n12)Nc1nc(-c2ccccc2)ns1 ?
MCF10A rerep: 2%; KB-V1 cytotox: 10µM*; SW480 rerep: -3%; KB-3-1 tox: inactive; S-ASM inh: -1%; Giardia kill: -16

How did CCc1cccc(C)c1NC(=O)C1CCCN1S(=O)(=O)c1cccc2nsnc12 (centres undefined) do in these assays?
KB-V1 cytotox: inactive; KB-3-1 tox: inactive

Results for CCc1nnc(NC(=O)CN2CCN(Cc3ccc(C)cc3)CC2)s1 ?
MCF10A rerep: 0.92µM*; KB-V1 cytotox: inactive; SW480 rerep: inconclusive; KB-3-1 tox: inactive; S-ASM inh: 0%; Giardia kill: 19

What do the screens show for `Cc1nn2cc(-c3cccc(Cl)c3)cnc2c1Br`?
MCF10A rerep: inconclusive; KB-V1 cytotox: inconclusive; SW480 rerep: inconclusive; KB-3-1 tox: inactive; S-ASM inh: 10%; Giardia kill: -19

Compound activity: PubChem, National Center for Advancing Translational Sciences (NCATS)
